Hits are enriched below; roughly 19% of the tested compounds scored in any of these assays.
Pf growth 96h: P. falciparum growth inhibition at 96 hours; P. falciparum luciferase reporter growth, 96 h; Potency, µM (titrated, usually from 28.7 µM), most hits filed as inhibitors; actives 6.9% (n = 320,000)
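Two-generation exposure (96 h) targets delayed-death phenotype. Reporter parasites carrying integrated firefly luciferase, in red cells at 2% hematocrit and 0.05% parasitemia final, kept at 37 C, 5% CO2; luminescence loss indicates inhibition.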
Shiga toxin inh: inhibitors of Shiga toxin in Vero cells | Vero cells, Shiga toxin protein synthesis inhibition reporter | actives 9.2% (n = 290,000) | AID 2315 | inhibition, % at 38.7 µM; in the data active = inhibition mostly above about 28%, no sharp cut-off; inactive = mostly below about 43%
Pf growth 48h: inhibits P. falciparum growth in the first generation, 48 h. P. falciparum luciferase growth in erythrocytes, 48 h. Potency, µM (doses to about 28.7 µM), most hits filed as inhibitors. actives 5.9% (n = 310,000)
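Erythrocytes infected with P. falciparum carrying an integrated firefly luciferase reporter (2% hematocrit, 0.1% parasitemia final) were exposed to compounds in RPMI 1640 with 0.5% Albumax at 37 C, 5% CO2. Growth inhibition was scored as reduced luminescence.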
Marburg entry inh: blocks Marburg virus binding to or entry into cells; actives 1.8% (n = 300,000); Marburg virus pseudotyped entry inhibition, cell reporter; Potency, µM (doses to about 37.8 µM), most hits filed as inhibitors; AID 540276; calls by dose curve; tested in HEK293 cells
LASV entry inh: Lassa virus entry inhibition. actives 1.2% (n = 300,000). Lassa virus pseudotype entry inhibition, cell reporter. Potency, µM (series often up to 37.9 µM), most hits filed as inhibitors; calls by dose curve; tested in HEK293 cells; also: nearly all actives have a fitted effect of over 50% in size
CHX counter: counter-screen for Shiga toxin inhibitors: cycloheximide protein synthesis inhibition; cell reporter, cycloheximide protein synthesis inhibition counterscreen; max response, %; AID 2314; actives 12% (n = 300,000); in the data active = max response mostly above about 13%, no sharp cut-off; inactive = mostly below about 14%; also: read at 38.3 µM for the half of the compounds with a filed dose
Of the large screens only hits and unclear results are named; the others gave an inactive call. Unless noted, calls follow the shape of the dose curve; as a rule, active = well fitted inhibition curve with a large enough effect; inconclusive = small, poorly fitted or top-dose-only effect, or another doubt; inactive = no such curve, though single readings can be large or run the other way.

Cc1cc(C(=O)N2CCc3ccccc32)c2cc(F)ccc2n1	Shiga toxin inh 72, Marburg entry inh inconclusive, CHX counter 35
COc1cccc(C=NNC(=O)CCCC(=O)NN=Cc2cccc(OC)c2)c1	none (no result: Pf growth 96h, Shiga toxin inh, Pf growth 48h, CHX counter)
O=C1Nc2cc(Cl)cnc2N2CCCC12 (stereo unspecified)	Pf growth 96h 4.1µM
COc1ccc(Cn2c(=O)[nH]c3cc(C(=O)Nc4ccccc4C)ccc32)cc1	none (no result: Marburg entry inh, LASV entry inh)
O=C(NC1CCCC1)c1ccc(Cl)c(S(=O)(=O)N2CCOCC2)c1	Pf growth 48h 4.65µM
O=C(NC(=S)Nc1ccc(CN2CCOCC2)cc1)c1ccco1	Shiga toxin inh 34, Marburg entry inh inconclusive, CHX counter 31
COc1cc(/C=C2\C(=N)N3N=C(S(C)(=O)=O)SC3=NC2=O)ccc1OC(=O)c1cccs1	Pf growth 48h inconclusive (no result: Marburg entry inh, LASV entry inh)
COc1ccc(C(=O)CC(=O)c2ccccc2O)cc1	Pf growth 96h inconclusive, Pf growth 48h inconclusive, Marburg entry inh inconclusive, LASV entry inh inconclusive, CHX counter 39.5 (no result: Shiga toxin inh)
c1ccc(CNc2c3c(nc4ncnn24)CCCC3)nc1	Pf growth 96h 8.3µM
CC(CCc1ccccc1)NC(=O)CSc1nnnn1C (stereo unspecified)	Pf growth 96h 4.7µM, Marburg entry inh inconclusive
O=C(O)COc1ccc(/C=N/NC(=O)COc2nsnc2N2CCOCC2)cc1	none
CC(=O)N1CCN(S(=O)(=O)c2cccc(C(=O)N(C)Cc3ccc(C)o3)c2)CC1	Pf growth 48h inconclusive (no result: Shiga toxin inh, CHX counter)
COc1ccc(C(=O)N/N=C/c2ccc(OC)c(CN3CCN(c4ccc(F)cc4)CC3)c2)cc1	none
O=C(O)CC1S/C(=N/N=C/C=C/c2ccccc2)NC1=O (stereo unspecified)	Marburg entry inh inconclusive
CN1CCN(C2(CNC(=O)c3ccc([N+](=O)[O-])cc3)CCCCC2)CC1	none (no result: Pf growth 96h, Shiga toxin inh, Pf growth 48h, CHX counter)
[O-][n+]1c(/C=C/c2ccccc2)ccc2ccccc21	Pf growth 96h 6.6µM, Shiga toxin inh 31, CHX counter 29 (no result: Marburg entry inh, LASV entry inh)
O=S1(=O)CCO[C@H]2Cc3ccccc3[C@H]2N1Cc1cccc(Cl)c1	Pf growth 96h inconclusive (no result: Marburg entry inh, LASV entry inh)
CC1(C)CC(=O)C=C(NNC(=O)c2ccccc2)C1	Pf growth 96h inconclusive, Shiga toxin inh active, CHX counter 24
Cc1cc(/C=C(\C#N)C(=O)NCc2ccco2)c(C)n1-c1cccnc1	Shiga toxin inh 72.5, Marburg entry inh inconclusive, CHX counter 38.2
Cc1ccc(OCC(O)CN2CCN(Cc3ccc4c(c3)OCO4)CC2)c(C)c1 (stereo unspecified)	Marburg entry inh inconclusive
CS(=O)(=O)NCCCCNc1ccc(C(F)(F)F)cc1[N+](=O)[O-]	Marburg entry inh inconclusive
Cc1nn(CC(=O)NCc2ccccc2)c(=O)c2cccn12	none (no result: Marburg entry inh, LASV entry inh)
CC(CCc1ccccc1)NCC(O)COc1ccccc1 (stereo unspecified)	Pf growth 96h inconclusive, Pf growth 48h 5.2µM, Marburg entry inh inconclusive
CCOc1ccc(NC(=O)CSc2nnc(-c3ccco3)n2C)cc1	Pf growth 96h inconclusive
COc1ccc2c(Cl)c(C(=O)NCC3CCCO3)sc2c1Cl (stereo unspecified)	CHX counter 20
Cc1ccc(C2CN=NC23CCc2ccccc2C3=O)cc1 (stereo unspecified)	Pf growth 96h 3.7µM, Shiga toxin inh 173.0, CHX counter 47.5 (no result: Pf growth 48h)
Cc1cc(C)c2c(CN3CCCCC3)cc(=O)oc2c1	LASV entry inh inconclusive, CHX counter 11
CCOC(=O)C(=CNc1ccc(C(F)(F)F)cc1)C(=O)OCC	Pf growth 48h inconclusive
O=C(c1ccccc1)N(Cc1nc2ccccc2c(=O)[nH]1)C1CCCCC1	Marburg entry inh inconclusive
O=C(CCC(=O)N1CCN(c2ccccc2F)CC1)N1CCN(c2ccccc2)CC1	none (no result: Marburg entry inh, LASV entry inh)
COc1cccc(CNC(=O)c2ccc(NC3=NC4CS(=O)(=O)CC4S3)cc2)c1 (stereo unspecified)	none (no result: Marburg entry inh, LASV entry inh)
Cc1ccc(C(=O)NCC(=O)OCc2c(F)cccc2Cl)cc1	none (no result: Shiga toxin inh, CHX counter)
COC(=O)C(C)N(C(=O)c1cccc(Cl)c1)c1c(C)cccc1C (stereo unspecified)	Pf growth 96h inconclusive (no result: Pf growth 48h)
Cc1ccc(CNC(=O)c2c[nH]n3c(=O)c(Cc4ccc(F)cc4Cl)c(C)nc23)cc1	none (no result: Pf growth 96h, Shiga toxin inh, Pf growth 48h, CHX counter)
CC(C)C1CC(c2ccccc2)(C(CN)CO)CCO1 (stereo unspecified)	Pf growth 48h inconclusive
CC1Cc2ccccc2N1S(=O)(=O)c1cccc(C(=O)Nc2cccnc2)c1 (stereo unspecified)	Pf growth 96h inconclusive, Pf growth 48h 8.3µM, Marburg entry inh inconclusive
COCCn1c(SCC(=O)Nc2ccccc2)nnc1-c1ccoc1C	none
COc1cc(OC)cc(C(=O)Nc2ccc([N+](=O)[O-])cn2)c1	Marburg entry inh inconclusive
O=C(Cc1ccccc1[N+](=O)[O-])Nc1ccc2c(c1)OCO2	Pf growth 96h inconclusive, Marburg entry inh inconclusive, CHX counter 17
C=CCSc1ncc(C(=O)OCC)c(N)n1	Shiga toxin inh 51.1, CHX counter 40.5
CCOc1ccccc1OCCOc1ccccc1OC(C)C	none (no result: Pf growth 48h)
CN(Cc1c(C(=O)N2CCc3ccccc3C2)nc2ccc(Cl)cn12)C(C1CC1)C1CC1	Pf growth 48h inconclusive
CCC(N=c1cc(-c2ccc(OC)cc2)oc2ccc(C)cc12)C(=O)O (stereo unspecified)	Shiga toxin inh 77, Marburg entry inh inconclusive, CHX counter 82
CCc1nc2ccccc2nc1N1CCN(S(=O)(=O)c2ccc(Cl)cc2)CC1	Pf growth 48h inconclusive, Marburg entry inh 11µM, LASV entry inh inconclusive
COc1cc(Cn2c(N)c(C#N)c3nc4ccccc4nc32)cc(OC)c1	Pf growth 96h 2.33µM, Pf growth 48h inconclusive
O=C(CSc1nc2ccccc2c(=O)n1-c1ccc(Cl)cc1)c1ccco1	Marburg entry inh inconclusive
CC(=O)N/N=C(\C)c1cccc(C(F)(F)F)c1	Pf growth 48h inconclusive
COc1ccc(-c2n[nH]c(=S)n2-c2ccc(C)cc2)cc1	none (no result: Marburg entry inh, LASV entry inh)
CCOc1ccc(S(=O)(=O)N(CC(=O)N/N=C/c2cccs2)c2ccc(C)cc2)cc1	Pf growth 96h inconclusive, Pf growth 48h 13µM, Marburg entry inh inconclusive, LASV entry inh inconclusive
O=C(Cn1ncc2c3ccccc3n(Cc3ccccc3)c2c1=O)N1CCCCCC1	none (no result: Pf growth 96h, Shiga toxin inh, Pf growth 48h, CHX counter)
CCOC(=O)C1CCN(c2nc(-c3ccc(C)cc3)nc3ccccc23)CC1	Pf growth 96h inconclusive, Pf growth 48h inconclusive, Marburg entry inh inconclusive
CN1CCCN(C(=O)C2CCC(C(=O)N3CCCN(C)CC3)CC2)CC1 (stereo unspecified)	none
CSc1nc2ccccc2n1Cc1c(Cl)cccc1Cl	Pf growth 96h 11.7µM, Marburg entry inh inconclusive (no result: Pf growth 48h)
O=C(N/N=C/c1sc(N2CCOCC2)nc1-c1ccccc1)c1ccccc1O	Pf growth 96h 1.85µM, Pf growth 48h 5.22µM, Marburg entry inh 7.94µM, LASV entry inh 1.26µM
O=C(Cn1ncc2c([nH]c3ccccc32)c1=O)NCC1CCN(Cc2ccccc2F)CC1	Pf growth 96h 9.28µM (no result: Marburg entry inh, LASV entry inh)
O=C(Nc1cc2c(cc1C(=O)O)OCCCO2)c1ccc(C(F)(F)F)cc1	Shiga toxin inh 76, Marburg entry inh inconclusive, CHX counter 44

Source: PubChem BioAssay
